Data reported in PubChem BioAssay AID1645875 (National Center for Advancing Translational Sciences (NCATS), 2021).
Inconclusive results are not listed. Values without a mark were called inactive. Activity calls are given as the source filed them. Calls follow the shape of the dose curve; as a rule, active = well fitted inhibition curve with a large enough effect; inconclusive = small, poorly fitted or top-dose-only effect; inactive = no such curve, though single readings can be large or run the other way. Where a SMILES comes first, the peptide text is derived from it. The star is where a group is joined. AFC = O=c1cc(C(F)(F)F)c2ccc(N*)cc2o1

Each compound was assayed against N-terminal Xaa-Pro-Lys N-methyltransferase 1 (Homo sapiens) (UniProt Q9BV86) (assay: Orthogonal qHTS for Inhibitors of N-terminal methyltransferase 1 (NTMT1): ThioGlo Assay). Details: NTMT1 SAHH-coupled ThioGlo fluorescence, 30 min; series mostly up to 84.5 µM; activity, negative = inhibition: at the top concentration.
Procedure, shortened: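 ThioGlo3 (15 uM) detects the thiol product formed by SAHH (10 uM) from SAM (100 uM) turnover by 125 nM NTMT1 (all final), with compounds in concentration series. Readings at ex 340/em 450 nm at start and after 30 min at room temperature; data background-normalized.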

Chain of N-terminal Xaa-Pro-Lys N-methyltransferase 1 (Homo sapiens) (Q9BV86 whole entry, looked up): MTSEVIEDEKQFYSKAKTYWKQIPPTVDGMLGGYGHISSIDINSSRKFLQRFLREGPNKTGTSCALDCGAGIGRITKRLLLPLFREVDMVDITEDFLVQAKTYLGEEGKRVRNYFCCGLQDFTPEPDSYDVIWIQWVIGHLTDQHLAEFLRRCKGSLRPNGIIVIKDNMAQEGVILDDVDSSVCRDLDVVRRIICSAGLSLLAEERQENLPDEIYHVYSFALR

SMILES	activity, negative = inhibition	Potency
Cc1ccc(S(=O)(=O)Nc2cnccc2C(=O)Nc2nc(-c3cccc(C)c3)cs2)cc1	-29.8%	
CC(=O)N[C@@H](CC(C)C)C(=O)N[C@@H](CCC(=O)O)C(=O)N[C@@H](CCC(=O)O)C(=O)N[C@@H](CC(=O)O)C(=O)Nc1ccc2c(C(F)(F)F)cc(=O)oc2c1 (Ac-LEED-{AFC})		44.1 µM (active)
COc1c/c(=C2\C=c3ccccc3=N2)[nH]/c1=C/c1[nH]c(C)cc1C		24.8 µM (active)
C[N+]1(C)CCC(OC(=O)C(c2ccccc2)c2ccccc2)CC1		2.74 µM (active)
COc1cc2nc(N3CCOCC3)nc(NC(C)C)c2cc1OC	82.2%	
Cc1cccc(NC(=O)c2c(NC(=O)c3ccccc3)sc3c2CCCC3)c1	-8.87%	
COc1cc(N2CCN(C(C)=O)CC2)ccc1Nc1ncc(Cl)c(Nc2ccc(N3CCN(C(C)=O)CC3)cc2OC)n1		22.1 µM (active)
N.N.N.N.N.N.N.N.N.N.N.N.N.N.O.O.[Ru+4].[Ru+5].[Ru+5]		34.5 µM (active)
CC[C@@H](C)Nc1cc(C(=O)NC2CC3CC[C@@H](C2)N3c2ccc(C(=O)C3CC3)cn2)c(C)cc1C(N)=O (stereo not given in full)		35 µM (active)
COc1cc2nc(N(C)C)nc(NC3CCN(C)CC3)c2cc1OC	83.9%	
CC[C@@H](c1ccc(F)c(F)c1)n1c(C(=O)OC)c(-c2ccno2)[nH]c1=S		6.98 µM (active)
COc1cc2c(NC3CCN(C(C)C)CC3)nc(N3CCCN(c4ccccc4)CC3)nc2cc1OCCCN1CCCC1		55.5 µM (active)
O=C(Nc1ccccc1)c1ccc(Nc2nnc(-c3ccc(O)cc3)c3ccccc23)cc1		27.8 µM (active)
Cc1cc(C)c2c(N)c(C(=O)NCc3ccc(Cl)cc3)sc2n1	137% [at 114 µM]	
NCC(O)C1CCCCCCC1 (stereo not given)	4.12%	
COc1cc2c(NC3CCN(C)CC3)nc(N3CCCN(C)CC3)nc2cc1OCCCN1CCCCC1		43.5 µM (active)
Fc1cc(-c2cccc3ncc(-c4cnn(C5CCNCC5)c4)nc23)cc(F)c1CN1CCOCC1		34.5 µM (active)
Fc1ccccc1CNCc1ccc(-c2ccnc3[nH]ccc23)cc1		49.4 µM (active)
COc1cccc(C(=O)NCCNc2nc3cc(C)cc(C)c3cc2C#N)c1		44.1 µM (active)
C[C@]12CC[C@@H]3c4ccc(O)c(O)c4CC[C@H]3[C@@H]1CCC2=O		17.5 µM (active)
CCOc1ccccc1N1CC(c2nc3ccccc3n2CCCCOc2cc(C)ccc2C)CC1=O (stereo not given)	16.7%	
CCOc1ccc(Nc2nc(-c3c(C)nc4ccccn34)cs2)cc1		3.12 µM (active)
Cc1[nH]c(/C=C2\C(=O)Nc3cc(-c4ccccc4)ccc32)c(C)c1CCC(=O)O		9.87 µM (active)
Cc1cnc(Nc2ccc(F)cc2Cl)nc1-c1c[nH]c(C(=O)NC(CO)c2cccc(Cl)c2)c1 (stereo not given)		6.22 µM (active)
COc1cc2c(NC3CCN(CC4CCCCC4)CC3)nc(N3CCCCC3)nc2cc1OCCOCCN(C)C		12.3 µM (active)
COc1ccc(C2CC(=O)N3CN(C4CCCCC4)CSC3=C2C#N)cc1 (stereo not given)		6.89 µM (active)
Cc1cc(N2CCOCC2)cc2[nH]c(-c3c(NC[C@@H](O)c4cccc(Cl)c4)cc[nH]c3=O)nc12		13.9 µM (active)
C[C@]12C[C@H](O)[C@H]3[C@@H](CCC4=CC(=O)CC[C@@]43C)[C@@H]1CC[C@@H]2C(=O)CO	4.72%	
COc1ccc(-c2nnc3n2N=C(c2c(OC)cccc2OC)CS3)cc1OC	25%	
CC[N+](CC)(CC)CCOc1cccc(OCC[N+](CC)(CC)CC)c1OCC[N+](CC)(CC)CC		0.614 µM (active)
